The target in one assay is Albumin (Bos taurus) (UniProt P02769). Kind of assay: compounds binding labelled BSA control protein – biochemical, small-molecule microarray, Alexa647 label, 635/667 nm fluorescence, artefact control for SMM control protein annotation, profiling panel (AID 1118).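 Note: score merges 667 nm emission intensity and signal-to-noise per printed compound spot.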 The conditions noted are these: BSA-A647 binding, fluorescence 635 nm, higher = more signal.
A short description of assay [1]: probe aXIP binding to arrayed compounds – biochemical, NeuroSMM set, 635/667 nm fluorescence, primary screen (AID 1119).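 Note: probe is the protein aXip251-270 applied at 1 µg/mL to compound-printed slides; binding of probe to printed compounds measured as 667 nm fluorescence plus signal to noise.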 The note with it: small-molecule microarray, higher = more signal, called active from +8 up or from −8 down.
Assay [2] is described as follows: probe aNOTCH3 binding on compound microarray – biochemical, small-molecule microarray, 635/667 nm fluorescence, primary screen (AID 1120).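 Note: probe is a biotin-tagged antibody raised against NOTCH3 rather than NOTCH3 protein; score merges spot fluorescence near 667 nm with spot signal to noise.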 The conditions noted are these: higher = more signal.
A short description of assay [3]: probe aNOTCH2 binding on compound microarray – biochemical, small-molecule microarray, 635/667 nm fluorescence, primary screen (AID 1121).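 Note: score merges feature fluorescence read at 667 nm with its signal to noise.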 The note with it: higher = more signal.
Assay [4] concerns the target Carbonic anhydrase 2 (Homo sapiens) (UniProt P00918). Nature of the assay: compounds binding carbonic anhydrase 2 – biochemical, small-molecule microarray, Alexa647-labelled CAII, profiling panel (AID 1122). The conditions noted are these: CAII-A647 binding fluorescence, higher = more signal.
The nature of assay [5]: COS7 lysate on small-molecule microarray, probe aHis, 635 nm (AID 1123).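 Note: z-score combines 667nm fluorescence intensity with signal-to-noise per printed compound spot.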 The note with it: COS7 cell lysate, fluorescence, higher = more signal.
The nature of assay [6]: probe aLAP1 signal on lysate-treated microarray – cell lysate, small-molecule microarray, COS7 lysate, primary screen (AID 1124).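 Note: lysate comes from COS7 cells expressing LAP1 and is applied at 0.3 µg/mL; score merges spot fluorescence near 667 nm with signal-to-noise over triplicate slides.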 The note with it: probe aLAP1, fluorescence, higher = more signal.
Another assay deals with Sam68 (KHDRBS1). Kind of assay: compounds binding KHDRBS1 protein – biochemical, small-molecule microarray, 635 nm fluorescence, primary screen (AID 1125).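 Note: score merges 667 nm channel intensity with signal to noise over triplicate slides.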 The note with it: higher = more signal.
Assay [7] has as its system Chordin-like protein 2 (CHRDL2). Nature of the assay: compounds binding chordin-like 2 – biochemical, small-molecule microarray, 635 nm fluorescence, primary screen (AID 1126).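 Note: printed compound slides probed with Chrdl2 protein at 4 µg/mL for 1 h at 4 C; score merges 667 nm emission intensity with signal to noise over three replicate slides.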 The conditions noted are these: fluorescence 635 nm, higher = more signal.
The target of assay [8] is Concanavalin-A (Canavalia ensiformis) (UniProt P02866). Kind of assay: compounds binding concanavalin A lectin – biochemical, small-molecule microarray, Alexa647 label, 635 nm, artefact control for SMM control protein annotation, primary screen (AID 1127).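 Note: z combines 667 nm emission intensity with signal-to-noise across three replicate slides.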 The note with it: ConA-A647 binding fluorescence, higher = more signal.
A short description of assay [9]: compounds binding Alexa647 anti-His antibody – biochemical, small-molecule microarray, 635 nm fluorescence, artefact control for SMM control protein annotation, primary screen (AID 1128).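 Note: score merges feature fluorescence with signal-to-noise for each printed compound spot.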 The note with it: higher = more signal.
Assay [10] concerns Human papillomavirus type 1a E7 protein (residues 1-88). Kind of assay: HPV1a E7 small-molecule binders, primary screen, biochemical, small-molecule microarray, residues 1-88, 635 nm (AID 1129). The note with it: small-molecule microarray binding, fluorescence 635 nm; higher = more signal.
Assay [11] has as its target Focal adhesion kinase 1 (Homo sapiens) (UniProt Q05397). Kind of assay: PTK2 protein binding on printed compound slides – biochemical, small-molecule microarray, 635/667 nm fluorescence, BSA, DTT, primary screen (AID 1130).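 Note: composite of spot emission at 667 nm and signal to noise over triplicate slides.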 The conditions noted are these: 635 nm fluorescence, higher = more signal.
Assay [12] relates to Fibrinogen (Alexa647-labelled). Nature of the assay: Alexa647-fibrinogen binding to printed small molecules – biochemical, small-molecule microarray, 635/667 nm fluorescence, artefact control for SMM control-protein annotation, profiling panel (AID 1131).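 Note: z-score merges 667 nm fluorescence with per-spot signal-to-noise over triplicate slides.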 The conditions noted are these: fibrinogen-A647 binding fluorescence, higher = more signal.
The target in assay [13] is Follistatin (Homo sapiens) (UniProt P19883). Nature of the assay: FST protein binding to printed compounds – biochemical, small-molecule microarray, 635/667 nm fluorescence, primary screen (AID 1132). The conditions noted are these: 635 nm fluorescence, higher = more signal.
Assay [14] addresses Fibroblast growth factor 2 (Homo sapiens) (UniProt P09038). Nature of the assay: basic fibroblast growth factor binding to printed compounds – biochemical, small-molecule microarray, 635/667 nm fluorescence, primary screen (AID 1133). The note with it: FGF2, fluorescence 635/667, higher = more signal.
A short description of assay [15]: JC-1 mitochondrial potential readout, lung cancer cells – cell-based, A549, JC-1 fluorescence, basal, 24 h, 100 nL, profiling panel (AID 1138).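 Note: A549 lung adenocarcinoma cells under basal conditions with no added stimulus; test concentration not given here.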 The conditions noted are these: higher = more signal.
The subject of a further assay is Lefty1. Kind of assay: Lefty1 protein binding to printed compounds – biochemical, small-molecule microarray, 635/667 nm fluorescence, primary screen (AID 1139). The note with it: fluorescence 635/667, higher = more signal.
Assay [16] deals with wheat germ agglutinin (Triticum aestivum), Alexa647-labelled. Kind of assay: Alexa647-WGA lectin binding to printed small molecules – biochemical, small-molecule microarray, 635/667 nm fluorescence, artefact control for SMM control-protein annotation, profiling panel (AID 1140).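 Note: score merges 667 nm feature emission with signal to noise over triplicate slides.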 The conditions noted are these: WGA-A647 binding, 635 nm fluorescence, higher = more signal.
In assay [17] the target is Luciferin 4-monooxygenase (Photinus pyralis) (UniProt P08659). Kind of assay: inhibition of purified Photinus pyralis luciferase – biochemical, luminescence, purified enzyme, 2006 set, primary screen (AID 1141).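 Note: cell-free assay with purified firefly luciferase at 100 ng per well in PBS; test concentration not given here.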 The note with it: purified firefly luciferase, SteadyGlo luminescence, 30 min; higher = more signal, called active from +8 up or from −8 down.

The structures appear in SMILES notation. Calls of active or inactive are those of the source.

Follistatin (Homo sapiens), sequence (P19883 whole entry, looked up): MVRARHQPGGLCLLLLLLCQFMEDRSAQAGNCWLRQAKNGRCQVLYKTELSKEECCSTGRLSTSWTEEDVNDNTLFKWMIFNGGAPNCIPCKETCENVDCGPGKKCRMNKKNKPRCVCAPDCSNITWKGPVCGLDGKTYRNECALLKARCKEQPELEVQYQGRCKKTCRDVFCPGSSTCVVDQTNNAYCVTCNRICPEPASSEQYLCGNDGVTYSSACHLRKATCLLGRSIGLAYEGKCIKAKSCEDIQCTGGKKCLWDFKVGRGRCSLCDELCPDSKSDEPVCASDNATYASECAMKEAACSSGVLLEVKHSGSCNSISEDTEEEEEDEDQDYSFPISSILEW
Albumin (Bos taurus), sequence (P02769 whole entry, looked up): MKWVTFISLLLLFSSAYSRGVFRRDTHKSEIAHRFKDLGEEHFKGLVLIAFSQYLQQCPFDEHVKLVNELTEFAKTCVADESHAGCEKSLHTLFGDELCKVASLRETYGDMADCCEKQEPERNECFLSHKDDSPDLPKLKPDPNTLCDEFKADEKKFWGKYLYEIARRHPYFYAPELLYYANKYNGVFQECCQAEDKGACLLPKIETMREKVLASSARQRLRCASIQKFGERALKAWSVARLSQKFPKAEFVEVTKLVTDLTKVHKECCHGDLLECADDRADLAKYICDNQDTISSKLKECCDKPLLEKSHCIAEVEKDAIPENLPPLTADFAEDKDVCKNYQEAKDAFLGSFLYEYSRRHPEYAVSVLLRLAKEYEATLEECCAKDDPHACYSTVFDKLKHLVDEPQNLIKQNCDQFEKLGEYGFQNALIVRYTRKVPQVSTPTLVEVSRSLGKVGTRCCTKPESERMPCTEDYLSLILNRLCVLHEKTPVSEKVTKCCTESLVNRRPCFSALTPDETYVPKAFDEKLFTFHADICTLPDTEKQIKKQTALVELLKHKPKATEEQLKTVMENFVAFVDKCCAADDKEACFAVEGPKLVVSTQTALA
Concanavalin-A (Canavalia ensiformis), sequence (P02866 whole entry, looked up): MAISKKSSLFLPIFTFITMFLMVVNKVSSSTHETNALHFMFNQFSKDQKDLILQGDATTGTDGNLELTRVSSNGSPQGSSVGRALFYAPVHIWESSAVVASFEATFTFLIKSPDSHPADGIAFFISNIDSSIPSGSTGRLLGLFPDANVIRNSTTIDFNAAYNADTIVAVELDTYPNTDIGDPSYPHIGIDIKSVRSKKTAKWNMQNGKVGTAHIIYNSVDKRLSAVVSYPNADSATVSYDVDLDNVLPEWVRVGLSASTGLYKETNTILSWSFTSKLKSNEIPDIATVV
Fibroblast growth factor 2 (Homo sapiens), sequence (P09038 whole entry, looked up): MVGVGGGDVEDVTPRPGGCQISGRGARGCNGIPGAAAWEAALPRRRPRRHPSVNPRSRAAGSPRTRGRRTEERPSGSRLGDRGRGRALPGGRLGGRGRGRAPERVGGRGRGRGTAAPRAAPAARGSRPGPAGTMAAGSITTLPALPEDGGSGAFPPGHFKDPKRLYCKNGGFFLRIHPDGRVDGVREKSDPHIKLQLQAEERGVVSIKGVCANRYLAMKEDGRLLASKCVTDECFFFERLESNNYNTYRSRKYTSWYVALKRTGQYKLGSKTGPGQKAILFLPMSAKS
Focal adhesion kinase 1 (Homo sapiens), sequence (Q05397 whole entry, looked up): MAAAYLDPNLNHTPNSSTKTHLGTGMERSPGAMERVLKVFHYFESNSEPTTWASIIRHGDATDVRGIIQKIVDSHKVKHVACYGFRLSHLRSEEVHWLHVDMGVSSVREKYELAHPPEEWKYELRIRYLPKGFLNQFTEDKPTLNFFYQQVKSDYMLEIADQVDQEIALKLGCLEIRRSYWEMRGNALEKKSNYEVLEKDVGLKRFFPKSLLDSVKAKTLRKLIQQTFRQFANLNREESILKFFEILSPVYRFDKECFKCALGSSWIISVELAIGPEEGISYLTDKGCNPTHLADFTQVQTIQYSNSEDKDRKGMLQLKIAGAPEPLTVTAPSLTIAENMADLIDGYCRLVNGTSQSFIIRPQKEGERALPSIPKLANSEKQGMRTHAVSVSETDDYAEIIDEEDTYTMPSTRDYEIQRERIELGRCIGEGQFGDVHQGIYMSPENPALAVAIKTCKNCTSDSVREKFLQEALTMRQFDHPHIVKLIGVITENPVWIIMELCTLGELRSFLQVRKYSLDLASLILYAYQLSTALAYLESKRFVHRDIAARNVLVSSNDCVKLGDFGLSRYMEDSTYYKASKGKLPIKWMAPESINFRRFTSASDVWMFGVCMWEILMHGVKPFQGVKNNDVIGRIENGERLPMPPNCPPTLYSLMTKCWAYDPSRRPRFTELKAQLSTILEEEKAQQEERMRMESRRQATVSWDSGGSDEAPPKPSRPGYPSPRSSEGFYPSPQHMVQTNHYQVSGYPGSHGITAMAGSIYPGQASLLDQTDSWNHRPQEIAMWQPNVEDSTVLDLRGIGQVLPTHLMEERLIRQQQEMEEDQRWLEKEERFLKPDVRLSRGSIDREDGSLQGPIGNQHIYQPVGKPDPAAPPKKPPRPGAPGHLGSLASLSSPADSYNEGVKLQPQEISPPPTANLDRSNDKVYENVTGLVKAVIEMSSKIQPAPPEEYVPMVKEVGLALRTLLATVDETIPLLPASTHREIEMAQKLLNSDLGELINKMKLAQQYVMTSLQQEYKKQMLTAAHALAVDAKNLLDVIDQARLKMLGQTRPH
Luciferin 4-monooxygenase (Photinus pyralis), sequence (P08659 whole entry, looked up): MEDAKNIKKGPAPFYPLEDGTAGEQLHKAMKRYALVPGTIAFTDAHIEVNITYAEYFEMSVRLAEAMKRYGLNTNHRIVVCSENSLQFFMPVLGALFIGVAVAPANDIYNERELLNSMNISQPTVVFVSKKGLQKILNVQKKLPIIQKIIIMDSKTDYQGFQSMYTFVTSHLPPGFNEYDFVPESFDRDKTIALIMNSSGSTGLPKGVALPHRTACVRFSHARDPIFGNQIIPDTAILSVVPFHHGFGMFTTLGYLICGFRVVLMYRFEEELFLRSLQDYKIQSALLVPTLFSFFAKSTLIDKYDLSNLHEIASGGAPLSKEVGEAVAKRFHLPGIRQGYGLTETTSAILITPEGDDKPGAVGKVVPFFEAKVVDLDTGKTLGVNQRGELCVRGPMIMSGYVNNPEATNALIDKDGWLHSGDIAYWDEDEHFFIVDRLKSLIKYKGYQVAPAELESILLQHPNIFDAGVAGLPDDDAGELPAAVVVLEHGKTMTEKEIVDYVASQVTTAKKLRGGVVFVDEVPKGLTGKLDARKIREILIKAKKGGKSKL

`CCCNC(=O)[C@@H]1c2ccccc2C(=O)N(C2CCCCC2)[C@H]1c1ccc(CO)cc1`: the composite z-score is 0.334 with Albumin (Bos taurus); 0.103 in assay [2]; -0.106 in assay [3]; 0.293 in [4]; 2.72 in assay [5]; 0.711 in assay [6]. Besides, the composite z-score in the assay with Sam68 (KHDRBS1) came to 1.29; in assay [7], 0.179; in assay [8], 1.03; in [9] it was 2.26; in assay [10], 1.22; in assay [11], 0.798. Besides, the composite z-score in assay [12] worked out at 0.958; in assay [13] it was 0.927; in [14], 0.915; with Lefty1, 0.443; in [16] it was 0.795. Besides, in assay [1], the composite Z-score is 0.474 (inactive). Further, the z-score in assay [15] is 0.888; in assay [17], 0.311 (inactive).

As to `C=CCN1C(=O)[C@]2(O[C@H](CCn3cc(CCO)nn3)[C@@H]([Si](C)(C)c3ccc(OC)cc3)[C@@H]2C)c2cc(NC(=O)c3ccc(OC)cc3)ccc21`, the composite z-score in the assay with Albumin (Bos taurus) was 0.0645; in assay [2], 0.141; in assay [3], -0.044; in assay [4], 0.131; in assay [5], 0.514; in [6], -0.0812. Besides, the composite z-score with Sam68 (KHDRBS1) stood at 1.3; in assay [7] it was 0.782; in [8], 1.08; in assay [9], 0.94; in [10], 1.14; in [11] it was 0.611. The composite z-score in assay [12] was found to be 0.708; in assay [13], 1.35; in assay [14], 1.2; in the assay on Lefty1, 1.01; in [16], 0.816. Also, the composite Z-score in [1] is -0.624 (inactive). The figures for the z-score in assay [15] and in [17] were 2.37 and -2.28 (inactive), respectively.

On to `C=C(COC)/C(=C/C[C@H](OC(C)=O)c1ccc(OCCO)cc1)c1cnc2ccccc2c1`, for which the composite z-score with Albumin (Bos taurus) is 0.0916; in assay [2], 0.196; in assay [3], -0.108; in assay [4] it was 0.797; in assay [5], 0.193; in [6], -0.0578. Further, the composite z-score in the assay with Sam68 (KHDRBS1) was 1.27; in [7] it was 1.24; in assay [8] it was 1.05; in assay [9] it was -0.418; in assay [10], 1.14; in assay [11] it was 0.771. Also, the composite z-score in assay [12] stood at 0.333; in assay [13], 1.4; in [14], 0.813; in the assay with Lefty1, 1.27; in assay [16], 1.23. Also, the composite Z-score in assay [1] was -0.0473 (inactive). The values for the z-score in assay [15] and in [17] were 1.8 and -1.81 (inactive), respectively.

With `CC(C)CNC(=O)[C@@]1(C)c2ccccc2C(=O)N(Cc2ccc(OC(F)(F)F)cc2)[C@H]1c1ccc(CO)cc1`, the composite z-score is -0.2 with Albumin (Bos taurus); -0.241 in assay [2]; -0.0094 in [3]; 0.706 in [4]; 1.17 in [5]; 0.559 in assay [6]. For the same compound, the composite z-score was -0.718 with Sam68 (KHDRBS1); -1.3 in assay [7]; -1.74 in assay [8]; 0.206 in [9]; 0.325 in [10]; -0.0752 in assay [11]. The composite z-score is -0.0439 in assay [12]; -0.27 in assay [13]; 0.192 in [14]; -1.43 in the assay with Lefty1; -0.0416 in assay [16]. Also, in assay [1], the composite Z-score was 0.416 (inactive). Also, the z-score was 0.209 in [15] and -1.22 (inactive) in assay [17].

Take `C[N+](C)(C)CCCC[C@@H]1NC(=O)[C@H]2C[C@@H](C(=O)NCc3ccc(F)cc3)[C@@H](c3cccc(OCCO)c3)N2C1=O`: the composite z-score is 0.392 in the assay with Albumin (Bos taurus); -0.0328 in assay [2]; -0.179 in assay [3]; 0.811 in [4]; 1.48 in assay [5]; 0.633 in [6]. Further, the composite z-score turned out to be 1.15 with Sam68 (KHDRBS1); 0.864 in [7]; 1.08 in [8]; 1.02 in assay [9]; 0.431 in assay [10]; 1.05 in assay [11]. In addition, the composite z-score in assay [12] was determined as 0.14; in assay [13] it was 1.46; in assay [14] it was 1.85; in the assay with Lefty1, 1.07; in assay [16] it was 0.0979. Further, the composite Z-score in assay [1] was 1.57 (inactive). Also, the z-score is 1.3 in assay [15] and -0.908 (inactive) in assay [17].

The record behind these values is PubChem BioAssay.
